Among all 5,500 compounds or so, about 2,000 (36%) were called active. Inconclusive results (about 18%) are left out. No stated cut-off is given here; in the data, active means normalized growth mostly below about 0.91 (no sharp cut-off); inconclusive means no clear call, values can overlap the other calls; inactive means mostly above about 0.92. Some of the results follow.
Test: chemical genetic growth profiling, strain panel (AID 1159580);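 further: tested at 20 µM; growth read once vehicle control cultures reached saturation at 30 °C; 1 = growth at the plate median or of vehicle wells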
Conditions: growth OD

Measured: normalized growth

CCOC(=O)[C@H](CCc1ccccc1)N[C@H]1CCc2ccccc2N(CC(=O)O)C1=O
inactive: S. cerevisiae deletion strains, locus YJR075W, strain HOC1, stronger effect = lower value 0.994 | S. cerevisiae deletion strains, locus YKL009W, strain mrt4, stronger effect = lower value 1 | S. cerevisiae deletion strains, locus YKL068W, stronger effect = lower value 0.973 | S. cerevisiae deletion strains, locus YKL085W, strain MDH1 (second series), stronger effect = lower value 0.967 | S. cerevisiae deletion strains, locus YKL085W, strain MDH1, stronger effect = lower value 0.967 | S. cerevisiae deletion strains, locus YKL160W, strain elf1, stronger effect = lower value 0.993 | S. cerevisiae deletion strains, locus YKL190W, strain CNB1, stronger effect = lower value 0.989 | S. cerevisiae deletion strains, locus YKR001C, strain vps1, stronger effect = lower value 0.983 | S. cerevisiae deletion strains, locus YKR026C, strain gcn3, stronger effect = lower value 0.979 | S. cerevisiae deletion strains, locus YKR091W, strain srl3, stronger effect = lower value 0.989 | S. cerevisiae deletion strains, locus YLL001W, strain dnm1, stronger effect = lower value 0.983 | S. cerevisiae deletion strains, locus YLL026W, stronger effect = lower value 0.989 | S. cerevisiae deletion strains, locus YLL041C, strain sdh2, stronger effect = lower value 0.986 | S. cerevisiae deletion strains, locus YLR027C, strain aat2, stronger effect = lower value 0.982 | S. cerevisiae deletion strains, locus YLR039C, strain RIC1, stronger effect = lower value 1.02 | S. cerevisiae deletion strains, locus YLR058C, strain SHM2, stronger effect = lower value 0.999 | S. cerevisiae deletion strains, locus YLR102C, strain apc9, stronger effect = lower value 0.972 | S. cerevisiae deletion strains, locus YLR113W, strain HOG1, stronger effect = lower value 1.01 | S. cerevisiae deletion strains, locus YLR221C, strain rsa3, stronger effect = lower value 0.983 | S. cerevisiae deletion strains, locus YLR258W, strain gsy2, stronger effect = lower value 0.983 | S. cerevisiae deletion strains, locus YLR262C, strain YPT6 (second series), stronger effect = lower value 0.97 | S. cerevisiae deletion strains, locus YLR262C, strain YPT6, stronger effect = lower value 0.955 | S. cerevisiae deletion strains, locus YLR268W, strain sec22, stronger effect = lower value 0.98 | S. cerevisiae deletion strains, locus YLR320W, strain mms22, stronger effect = lower value 0.966 | S. cerevisiae deletion strains, locus YLR330W, strain CHS5, stronger effect = lower value 0.986 | S. cerevisiae deletion strains, locus YLR342W, strain FKS1 (second series), stronger effect = lower value 1.05 | S. cerevisiae deletion strains, locus YLR342W, strain FKS1, stronger effect = lower value 0.956 | S. cerevisiae deletion strains, locus YLR357W, strain rsc2, stronger effect = lower value 0.912 | S. cerevisiae deletion strains, locus YLR370C, strain arc18, stronger effect = lower value 0.988 | S. cerevisiae deletion strains, locus YLR371W, strain rom2, stronger effect = lower value 0.969 | S. cerevisiae deletion strains, locus YLR384C, strain iki3, stronger effect = lower value 0.986 | S. cerevisiae deletion strains, locus YLR418C, strain cdc73, stronger effect = lower value 0.953 | S. cerevisiae deletion strains, locus YML016C, strain PPZ1, stronger effect = lower value 0.98 | S. cerevisiae deletion strains, locus YML032C, strain rad52, stronger effect = lower value 0.984 | S. cerevisiae deletion strains, locus YML120C, strain ndi1, stronger effect = lower value 0.975 | S. cerevisiae deletion strains, locus YML124C, strain tub3, stronger effect = lower value 0.971 | S. cerevisiae deletion strains, locus YMR058W, strain fet3, stronger effect = lower value 0.988 | S. cerevisiae deletion strains, locus YMR078C, strain ctf18, stronger effect = lower value 0.978 | S. cerevisiae deletion strains, locus YMR125W, strain sto1, stronger effect = lower value 0.996 | S. cerevisiae deletion strains, locus YMR129W, stronger effect = lower value 0.991 | S. cerevisiae deletion strains, locus YMR205C, strain PFK2, stronger effect = lower value 0.974 | S. cerevisiae deletion strains, locus YMR223W, strain ubp8, stronger effect = lower value 0.993 | S. cerevisiae deletion strains, locus YMR231W, strain pep5, stronger effect = lower value 0.986 | S. cerevisiae deletion strains, locus YMR263W, strain SAP30, stronger effect = lower value 0.993 | S. cerevisiae deletion strains, locus YMR307W, strain GAS1, stronger effect = lower value 0.939 | S. cerevisiae deletion strains, locus YNL067W, strain RPL9B, stronger effect = lower value 0.996 | S. cerevisiae deletion strains, locus YNL071W, strain lat1, stronger effect = lower value 0.989 | S. cerevisiae deletion strains, locus YNL128W, strain TEP1, stronger effect = lower value 0.984 | S. cerevisiae deletion strains, locus YNL153C, strain GIM3, stronger effect = lower value 0.988 | S. cerevisiae deletion strains, locus YNL183C, strain NPR1, stronger effect = lower value 0.959 | S. cerevisiae deletion strains, locus YNL209W, strain ssb2, stronger effect = lower value 0.98 | S. cerevisiae deletion strains, locus YNL233W, strain BNI4, stronger effect = lower value 0.99 | S. cerevisiae deletion strains, locus YNL248C, strain rpa49, stronger effect = lower value 0.98 | S. cerevisiae deletion strains, locus YNL250W, strain rad50, stronger effect = lower value 0.963 | S. cerevisiae deletion strains, locus YNL271C, strain bni1, stronger effect = lower value 0.959 | S. cerevisiae deletion strains, locus YNL298W, strain CLA4, stronger effect = lower value 0.968 | S. cerevisiae deletion strains, locus YNL307C, strain MCK1, stronger effect = lower value 0.986 | S. cerevisiae deletion strains, locus YNL322C, strain KRE1 (second series), stronger effect = lower value 0.967 | S. cerevisiae deletion strains, locus YNL322C, strain KRE1, stronger effect = lower value 0.98 | S. cerevisiae deletion strains, locus YNR049C, strain mso1, stronger effect = lower value 0.994 | S. cerevisiae deletion strains, locus YNR052C, strain pop2, stronger effect = lower value 0.977 | S. cerevisiae deletion strains, locus YOL006C, strain TOP1, stronger effect = lower value 1.08 | S. cerevisiae deletion strains, locus YOL012C, strain htz1 1.02 | S. cerevisiae deletion strains, locus YOL147C, strain pex11, stronger effect = lower value 0.975 | S. cerevisiae deletion strains, locus YOR001W, strain rrp6, stronger effect = lower value 0.989 | S. cerevisiae deletion strains, locus YOR061W, strain CKA2, stronger effect = lower value 0.983 | S. cerevisiae deletion strains, locus YOR069W, strain VPS5, stronger effect = lower value 0.99 | S. cerevisiae deletion strains, locus YOR070C, strain gyp1, stronger effect = lower value 0.982 | S. cerevisiae deletion strains, locus YOR080W, strain dia2, stronger effect = lower value 0.973 | S. cerevisiae deletion strains, locus YOR083W, strain WHI5, stronger effect = lower value 0.982 | S. cerevisiae deletion strains, locus YOR106W, strain vam3, stronger effect = lower value 0.984 | S. cerevisiae deletion strains, locus YOR136W, strain idh2, stronger effect = lower value 0.974 | S. cerevisiae deletion strains, locus YOR144C, strain elg1, stronger effect = lower value 0.965 | S. cerevisiae deletion strains, locus YOR184W, strain ser1, stronger effect = lower value 0.981 | S. cerevisiae deletion strains, locus YOR231W, strain MKK1, stronger effect = lower value 0.976 | S. cerevisiae deletion strains, locus YOR265W, strain rbl2, stronger effect = lower value 0.987 | S. cerevisiae deletion strains, locus YOR270C, strain vph1, stronger effect = lower value 1.04 | S. cerevisiae deletion strains, locus YOR290C, strain snf2, stronger effect = lower value 0.993 | S. cerevisiae deletion strains, locus YOR316C, strain cot1, stronger effect = lower value 0.959 | S. cerevisiae deletion strains, locus YPL051W, strain arl3, stronger effect = lower value 0.978 | S. cerevisiae deletion strains, locus YPL055C, strain LGE1, stronger effect = lower value 1.02 | S. cerevisiae deletion strains, locus YPL078C, strain atp4, stronger effect = lower value 0.984 | S. cerevisiae deletion strains, locus YPL106C, strain sse1, stronger effect = lower value 0.963 | S. cerevisiae deletion strains, locus YPL240C, strain hsp82, stronger effect = lower value 0.979 | S. cerevisiae deletion strains, locus YPL241C, strain CIN2, stronger effect = lower value 0.983 | S. cerevisiae deletion strains, locus YPL256C, strain CLN2, stronger effect = lower value 0.965 | S. cerevisiae deletion strains, locus YPR119W, strain clb2, stronger effect = lower value 0.971 | S. cerevisiae deletion strains, locus YPR141C, strain kar3, stronger effect = lower value 0.948 | S. cerevisiae deletion strains, locus YPR163C, strain tif3, stronger effect = lower value 0.968 | S. cerevisiae deletion strains, locus YPR167C, strain met16, stronger effect = lower value 0.978 | S. cerevisiae deletion strains, strain wtn01, stronger effect = lower value 0.973 | S. cerevisiae strains, strain wild type, stronger effect = lower value 0.98
